We go through 18 molecules from PubChem BioAssay (NCATS).

For experiment [1], the target named is Cytochrome P450 3A4 (Homo sapiens) (UniProt P08684). The experiment is described as follows: qHTS Assay for Activators of Cytochrome P450 3A4 (AID 885). Further: nearly all actives have a fitted effect of over 65% in size. Summed up: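 Luminescent readout of luciferin formed from 25 uM Luciferin-PPXE (KM level) by 20 nM CYP3A4 in 200 mM KPO4, with 60 min NADPH-driven reaction at room temperature after 10 min compound exposure. Ketoconazole (57 uM) defined 100% inhibition.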
Sequence of Cytochrome P450 3A4 (Homo sapiens) (P08684 whole entry, looked up): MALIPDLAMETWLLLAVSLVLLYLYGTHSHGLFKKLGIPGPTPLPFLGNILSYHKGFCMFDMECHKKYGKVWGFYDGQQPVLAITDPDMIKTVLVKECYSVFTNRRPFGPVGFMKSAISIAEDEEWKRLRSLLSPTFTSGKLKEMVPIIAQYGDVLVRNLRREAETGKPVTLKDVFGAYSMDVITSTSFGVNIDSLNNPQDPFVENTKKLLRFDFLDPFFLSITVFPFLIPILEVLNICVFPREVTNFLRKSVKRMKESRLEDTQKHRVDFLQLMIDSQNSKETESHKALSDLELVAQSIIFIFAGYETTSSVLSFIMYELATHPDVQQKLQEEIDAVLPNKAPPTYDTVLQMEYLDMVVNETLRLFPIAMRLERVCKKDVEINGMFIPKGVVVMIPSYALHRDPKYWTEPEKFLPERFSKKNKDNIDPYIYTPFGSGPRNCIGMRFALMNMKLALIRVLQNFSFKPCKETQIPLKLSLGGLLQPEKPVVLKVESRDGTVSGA

Experiment [2] in a line: Confirmation and Secondary Assay for Modulators of Hemoglobin Beta Chain Splicing at IVS2 654 locus (AID 910).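 Further: HeLa cells stably carrying EGFP split by mutant beta-globin IVS2-654 intron.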 Summed up:
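HeLa cells stably expressing EGFP interrupted by β-globin IVS2-654 intron, seeded overnight in Opti-MEM/2% FCS, then treated 2 days at 37 °C. Restored splicing read as total peak GFP intensity per well by laser scanning cytometry (488 nm excitation, 500–520 nm emission); 500 nM antisense PNA as control.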

Experiment [3] can be described thus: Confirmation and Secondary Assay for Modulators of Hemoglobin Beta Chain Splicing at IVS2 705 locus (AID 930).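 Further: HeLa cells stably expressing the EGFP-705 splicing reporter; GFP fluorescence per well restored by corrected splicing of the IVS2-705 intron in EGFP.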 The essentials:
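HeLa cells stably carrying EGFP interrupted by mutant beta-globin intron 2 (IVS2-705) treated 2 days at 37C with compound; 500 nM antisense PNA as control. Correct splicing read as total peak GFP intensity per well by laser-scanning cytometry.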

Experiment [4] in a line: S16 Schwann cell PMP22 intronic element firefly luciferase assay (AID 624032). Further: nearly all actives have a fitted effect of over 30% in size. Further: potency means the concentration at half of the fitted maximal effect. Summed up: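 Rat S16 Schwann cells stably carrying firefly luciferase driven by a PMP22 intronic element, in 10% FBS, treated 24 h at 37 C. ONE-Glo luminescence normalized to PTC124 control and DMSO (0%); curves classed by r2, magnitude and activity.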
The next experiment relates to 7G8. The experiment is described as follows: qHTS profiling for inhibitors of Plasmodium falciparum proliferation (AID 504749). Further: nearly all actives have a fitted effect of over 60% in size. Further: potency means the concentration at half of the fitted maximal effect. Conditions: P. falciparum in erythrocytes, SYBR Green DNA, 72 h; series mostly up to 12.8 µM. The essentials: (§1)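 Each compound contacts P. falciparum-infected red blood cells for 72 h at 37 C; lysis buffer (Tris, EDTA, saponin, Triton X, SYBR Green I) is added and fluorescence measured next morning; values normalized to controls.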
A general note: In qHTS, concentration-response curves come from the screen itself.

A further experiment deals with ATS95. Described as above. Conditions: P. falciparum in erythrocytes, SYBR Green DNA, 72 h; series mostly up to 12.8 µM. The essentials: as §1
Another experiment relates to CP203. The experiment is described as above. Conditions: P. falciparum in erythrocytes, SYBR Green DNA, 72 h; series mostly up to 12.8 µM. Summed up:
as §1

A further experiment has as its system DIV14. The description is as above. The note with it: P. falciparum in erythrocytes, SYBR Green DNA, 72 h; series mostly up to 12.8 µM. The essentials:
as §1

Another experiment relates to GB4. The description is as above. Conditions: P. falciparum in erythrocytes, SYBR Green DNA, 72 h; series mostly up to 12.8 µM. Summed up: as §1
Experiment [5] deals with Mitogen-activated protein kinase 10 (Mus musculus) (UniProt Q61831). The experiment can be described thus: JNK3 AlphaScreen Assay (AID 530; active means well fitted curve in either direction with a large enough effect, not every such curve was filed as active;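 further: kinase came from lysate of stimulated human HepG2 cells; signal reports phosphorylation of biotinylated GST-cJun 1-79 at Ser73 with 10 µM ATP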). The essentials: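 Activity was read by AlphaScreen after JNK3-containing HepG2 lysate (cytokine pre-activated) phosphorylated biotinylated GST-cJun with 10 uM ATP at room temperature. Phospho-Ser73 cJun antibody with Protein-A acceptor beads provided detection.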
(Alpha assays give light when donor and acceptor beads are brought close together.)

The target in experiment [6] is DNA dC->dU-editing enzyme APOBEC-3G (Homo sapiens) (UniProt Q9HC16). The experiment can be described thus: qHTS for inhibitors of Vif-A3G interactions: Validation (AID 588379). Summed up:
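Yellow fluorescence (Ex 488, Em 500-530) of Vif-coexpressing HeLa A3G-eYFP cells, scanned by Acumen cytometer, reports blocked A3G degradation. Cells plated at 700/well overnight at 37 deg C before compound addition, then a further overnight compound incubation at 37 deg C.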

Experiment [7] concerns the target Cytochrome P450 3A4 (Homo sapiens) (UniProt P08684). The experiment can be described thus: qHTS Assay for Inhibitors and Substrates of Cytochrome P450 3A4 (AID 884). Further: nearly all actives have a fitted effect of over 50% in size. Further: potency means the concentration at half of the fitted maximal effect. The essentials: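 Luminescent readout of luciferin produced by CYP3A4 (20 nM) dealkylation of Luciferin-PPXE, 25 uM (its KM). NADPH-driven reaction ran 60 min at RT after 10 min compound preincubation; data scaled to 57 uM ketoconazole as 100% inhibition.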

Experiment [8] can be described thus: S16 Schwann cell PMP22 intronic element beta-lactamase assay (AID 624044; calls by dose curve; further: nearly all actives have a fitted effect of over 15% in size). Summed up:
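Beta-lactamase reporter under a PMP22 intronic regulatory element in stable S16 rat Schwann cells; 24 h compound exposure. 460 nm blue signal normalized between DMSO (0%) and potassium clavulanate, with 535 nm FRET tracking viability; curves classed by r2 and response.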

Inconclusive results are not listed. The source made the active and inactive calls. Unless noted, the call rests on the fitted dose curve; in most records, active means well fitted curve in the direction sought with a large enough effect; inconclusive means small, poorly fitted or top-dose-only effect, or another doubt; inactive means no such curve, though single readings can be large; an effect the other way counts as inactive or inconclusive.

Sequence of DNA dC->dU-editing enzyme APOBEC-3G (Homo sapiens) (Q9HC16 whole entry, looked up): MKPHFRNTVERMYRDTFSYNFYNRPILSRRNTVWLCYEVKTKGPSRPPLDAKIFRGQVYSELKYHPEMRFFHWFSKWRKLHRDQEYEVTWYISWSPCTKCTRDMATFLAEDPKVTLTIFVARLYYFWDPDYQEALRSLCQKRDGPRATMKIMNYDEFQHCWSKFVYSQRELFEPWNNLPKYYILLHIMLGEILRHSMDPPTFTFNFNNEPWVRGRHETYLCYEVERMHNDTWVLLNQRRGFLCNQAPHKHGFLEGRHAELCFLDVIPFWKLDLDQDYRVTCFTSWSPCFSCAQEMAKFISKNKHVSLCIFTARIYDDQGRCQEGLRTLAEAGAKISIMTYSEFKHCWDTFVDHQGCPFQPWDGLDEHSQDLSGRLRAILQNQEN

Consider `C/C1=C2N=C(/C=C3N=C(/C(C)=C4\[N-]C(C)(C5N=C1C(C)(CCC(=O)NCC(C)OP(=O)([O-])O[C@H]1C(O)C(n6cnc7cc(C)c(C)cc76)O[C@@H]1CO)C5CC(N)=O)C(C)(CC(N)=O)C4CCC(N)=O)C(C)(CC(N)=O)C\3CCC(N)=O)C(C)(C)C/2CCC(N)=O.[CH2-]C1OC(n2cnc3c(N)ncnc32)C(O)C1O.[Co]` (stereo not given in full), for which the Potency result (in experiment [1]; in experiment [2]; in [3]; in the experiment with 7G8; in the experiment on ATS95; with CP203) was “inactive” throughout. In addition, the Potency entry in the experiment on DIV14 and in the experiment on GB4 was “inactive” each time. Moreover, the Potency in experiment [4] is 14400 nM (active).

With `C[C@]1(c2ccccc2)OC(C(=O)O)=CC1=O`, the Potency entry (in [5]; in experiment [4]; with 7G8; in the experiment on ATS95; with CP203; in the experiment with DIV14) was “inactive” throughout. The Potency result with GB4 was “inactive”. The call in experiment [6] was inactive.

With `COc1cc(C2c3cc4c(cc3C(O[C@@H]3OC5COC(c6cccs6)OC5C(O)C3O)C3COC(=O)C23)OCO4)cc(OC)c1O` (stereo not given in full), the Potency in [7] was 6310 nM (active); in the experiment with 7G8, 631 nM (active); in the experiment on ATS95, 2510 nM (active); in the experiment with CP203 it was 3790 nM (active); with DIV14, 1900 nM (active); in the experiment with GB4 it was 2390 nM (active). The Potency result in experiment [1], in [2] and in [3] was “inactive” in each case.

In the case of `COc1ccc(CC(N)C(=O)NC2C(CO)OC(n3cnc4c(N(C)C)ncnc43)C2O)cc1` (stereo not given), the Potency entry in experiment [2] and in experiment [3] was “inactive” in each case. Also, the Potency in experiment [4] was 1280 nM (active); in the experiment on 7G8, 316 nM (active); in the experiment with ATS95 it was 1000 nM (active); in the experiment with CP203 it was 1510 nM (active); in the experiment with DIV14, 953 nM (active); with GB4, 675 nM (active).

In the case of `CC1(C)OC2CC(=O)OC[C@@]23C1CC(=O)[C@]1(C)C3CC[C@@]2(C)C(c3ccoc3)OC(=O)C3O[C@@]321` (stereo not given in full), the Potency result (in experiment [2]; in [3]; in experiment [4]; in the experiment with 7G8; in the experiment with ATS95; in the experiment on CP203) was “inactive” throughout. Further, the Potency result in the experiment on DIV14 and in the experiment with GB4 was “inactive” in each case.

Take `CNC1C(OC2C(O[C@@H]3C(O)C(O)[C@@H](N=C(N)N)C(O)C3N=C(N)N)OC(C)[C@@]2(O)CO)OC(CO)C(O)C1O` (stereo not given in full): the Potency result (in experiment [7]; in experiment [2]; in experiment [3]; in experiment [4]; in experiment [8]; in the experiment on 7G8) was “inactive” throughout. In addition, the Potency entry in the experiment on ATS95, with DIV14 and in the experiment on GB4 was “inactive” each time.

As to `OCC1OC([S-])[C@H](O)C(O)C1O.[Au+]` (stereo not given in full), the Potency result (in experiment [7]; in experiment [2]; in experiment [3]; in experiment [4]; with ATS95; in the experiment on CP203) was “inactive” each time. Besides, the Potency result with DIV14 and with GB4 was “inactive” each time.

For `OCC1O[C@H](OC2C(CO)O[C@@](O)(CO)C2O)C(O)C(O)C1O` (stereo not given in full), the Potency entry (in experiment [7]; in [2]; in [3]; in experiment [8]; in the experiment on 7G8; with ATS95) was “inactive” throughout. The Potency result in the experiment on CP203, in the experiment on DIV14 and with GB4 was “inactive” in each case.

With `COc1ccc2cc1Oc1ccc(cc1)CC1c3c(cc4c(c3Oc3cc5c(cc3OC)CCN(C)C5C2)OCO4)CCN1C` (stereo not given), the Potency entry in [2], in experiment [3] and in [4] was “inactive” in each case. For the same molecule, the Potency is 2240 nM (active) in the experiment on 7G8; 4470 nM (active) in the experiment with ATS95; 12000 nM (active) in the experiment on CP203; 5360 nM (active) with DIV14; 6750 nM (active) in the experiment with GB4.

`CN(C)CCc1c[nH]c2ccc(CC3COC(=O)N3)cc12` (stereo not given): the Potency result (in experiment [7]; in experiment [2]; in experiment [3]; in experiment [4]; in experiment [8]; in the experiment on ATS95) was “inactive” each time. Besides, the Potency result in the experiment on CP203, in the experiment on DIV14 and in the experiment with GB4 was “inactive” throughout.

With `Cc1cc(O)c(C=O)c2c1C(=O)Oc1c(C)c(O)c3c(c1O2)C(O)OC3=O` (stereo not given), the Potency result in experiment [1], in [2] and in experiment [3] was “inactive” each time.

For the molecule `CC(=O)N[C@@H]1C(O)OC(CO)C(O)C1O` (stereo not given in full), the Potency entry (in experiment [7]; in [2]; in experiment [3]; in experiment [4]; in [8]; with ATS95) was “inactive” in each case. Besides, in the experiment on CP203, the Potency entry is “inactive”.

On to `C[C@]12CCC(=O)C=C1CCC1C2C(=O)C[C@]2(C)C1CC[C@]2(O)C(=O)CO` (stereo not given in full), for which the Potency result (in [7]; in [2]; in experiment [3]; in experiment [8]; with 7G8; in the experiment with ATS95) was “inactive” throughout. For the same molecule, the Potency result with CP203 and with GB4 was “inactive” each time.

On to `CN1CC(=O)N=C1N`, for which the Potency entry (in experiment [7]; in experiment [2]; in experiment [3]; in experiment [4]; in experiment [8]; with 7G8) was “inactive” throughout. Further, the Potency entry in the experiment on ATS95, in the experiment on CP203, in the experiment on DIV14 and with GB4 was “inactive” each time.

With `O=C1OC(CO)C(O)C(O)C1O` (stereo not given), the Potency result (in experiment [7]; in experiment [2]; in [3]; in [4]; in experiment [8]; in the experiment on 7G8) was “inactive” throughout. For the same molecule, the Potency result in the experiment on ATS95, in the experiment with CP203, with DIV14 and in the experiment with GB4 was “inactive” in each case.

Regarding `CCC(CCC(C)C1CCC2C3CC=C4CC(O)CC[C@@]4(C)C3CC[C@@]12C)C(C)C` (stereo not given in full), the Potency entry (in experiment [2]; in [3]; in experiment [4]; in [8]; in the experiment on 7G8; with ATS95) was “inactive” each time. Further, the Potency entry with CP203, in the experiment on DIV14 and in the experiment with GB4 was “inactive” each time.

With `CCC(C)C(=O)OC1CCC=C2C=CC(C)C(CCC3CC(O)CC(=O)O3)[C@@H]21` (stereo not given in full), the Potency in experiment [7] was 20000 nM (active). The Potency entry (in experiment [1]; in [2]; in experiment [3]; in the experiment on 7G8; with ATS95; with CP203) was “inactive” each time. The Potency result in the experiment with DIV14 and in the experiment with GB4 was “inactive” each time.

Take `CN(C)CCCOC1C(C(O)CO)OC2OC(C)(C)O[C@@H]21` (stereo not given in full): the Potency result (in experiment [7]; in experiment [2]; in experiment [3]; in experiment [8]; in the experiment with 7G8; in the experiment on ATS95) was “inactive” in each case. The Potency result in the experiment on CP203, in the experiment with DIV14 and in the experiment with GB4 was “inactive” each time.
